Measured values reported in PubChem BioAssay (EPA / NIEHS).
The source made the active and inactive calls. How the source made its calls: active means hit-call score of the fitted dose curve at least 0.9, where 1 is the maximum; inactive means score below 0.9.

Assay: ATG_M_06_CIS: Attagene CIS-FACTORIAL HepG2 Assay for M06 Transcription Factor (Internal Marker) (AID 2282950)
Settings: HepG2 Attagene CIS-FACTORIAL M06 internal marker reporter; actives raise or lower the signal
Method: ATG_CIS is a cell-based, multiplexed-readout assay that uses HepG2, a human liver cell line, with measurements taken at 24 hours after chemical dosing in a 24-well plate.ATG_M_06_CIS is one of 52 assay component(s) measured or calculated from the ATG_CIS assay. It is designed to make measurements of mRNA induction, a form of inducible reporter, as detected with fluorescence intensity signals by Reverse transcription polymerase chain reaction (RT-PCR) and Capillary electrophoresis technology.Data from the assay component ATG_M_06_CIS was analyzed into 1 assay endpoint. This assay endpoint, ATG_M_06_CIS, was analyzed with bidirectional fitting relative to DMSO as the negative control and baseline of activity. Using a type of inducible reporter, measures of mRNA for gain or loss-of-signal activity can be used to understand the background control at the transcription factor-level as they relate to the gene . Furthermore, this assay endpoint can be referred to as a secondary readout, because this assay has produced multiple assay endpoints where this one serves a background control function. To generalize the intended target to other relatable targets, this assay endpoint is annotated to the background measurement intended target family, where the subfamily is internal marker.
Human liver HepG2 cells are transiently transfected with multiple reporter transcription units (MRTUs) in 6-well plates using FuGene 6 reagent (Roche; 3 ml FuGene/1 mg DNA). The MRTU constructs are regulated by a cis-regulating element (promoter). […] A major difference between the CIS and TRANS system is that in CIS activities of endogenous TFs are measured, whereas the TRANS assay evaluates changes in activities of exogenous, chimeric NR-Gal4 proteins. […] At the end of 24 hour incubation, total RNA was isolated using TriZol reagent (Invitrogen). The isolated RNA is then reverse-transcribed using oligo(dT) primer and Mo-MLV reverse transcriptase (Invitrogen) with DNAse I (Ambion) treatment for 30 min. The one-tenth of the produced cDNA was amplified by PCR using Taq DNA polymerase (Invitrogen) and two reporter sequence-specific primers. The PCR products were fluorescently labeled by primer extension with 6-arboxyfluorescein (6-FAM) 5'-labeled reporter sequence-specific primer (2 min at 95 C, 20 s at 68 C and 10 min at 72 C) and these products were digested with 5U of HpaI (New England Biolabs) for 2h at 37 C. The fragments were purified using Qiaquick PCR columns (Qiagen), analyzed on an ABI 3130xL genetic analyzer (Applied Biosystems) with peak positions identified by using a set of X-rhodamine (ROX)-labeled MapMarker1000 molecular weight standards (BioVentures). The raw capillary electrophoresis data was processed using Attagraph software (Attagene).

Row | Compound | outcome | AC50
1 | C=C(C)CNCC | inactive | –
2 | CC1C2CC(CC2C2CCCC(O)C2)C1(C)C (stereo not given) | inactive | –
3 | CC=Cc1ccc(OCC)c(O)c1 | inactive | –
4 | COc1ccccc1N=Nc1c(S(=O)(=O)O)cc2cc(S(=O)(=O)O)cc(NC(C)=O)c2c1O | inactive | –
5 | Cc1occc(=O)c1OC(=O)C(C)C | inactive | –
6 | CCCCCCCCSCCO | inactive | –
7 | c1ccc(CCc2ccccc2)cc1 | inactive | –
8 | O=C(Nc1ccc2c(O)c(N=Nc3ccc(N=Nc4ccc(S(=O)(=O)O)cc4)cc3)c(S(=O)(=O)O)cc2c1)c1ccccc1 | inactive | –
9 | CCCCCCC(=O)c1ccccc1 | inactive | –
10 | N#Cc1ccc(CC(=O)c2cccc(C(F)(F)F)c2)cc1 | inactive | –
11 | O=C(O)CCCCCCCCC(=O)O | inactive | –
12 | O=c1c(O)c(-c2ccc(O)cc2)oc2cc(O)cc(O)c12 | inactive | –
13 | COC(C)(C)CCCC(C)CC=O (stereo not given) | inactive | –
14 | NCC1CCCC(CN)C1 (stereo not given) | inactive | –
15 | CC1=NN(c2ccc(S(=O)(=O)O)cc2)C(=O)C1 | inactive | –
16 | CCOC(=O)C(C#N)=C(c1ccccc1)c1ccccc1 | inactive | –
17 | CCCCCCC(C)Nc1ccc(Nc2ccccc2)cc1 (stereo not given) | inactive | –
18 | O=C(O)COCC(=O)O | inactive | –
19 | CCCCC(CC)COC(C)=O (stereo not given) | inactive | –
20 | Cc1cccc(Nc2ccccc2)c1 | inactive | –

Row | Compound | outcome | AC50
21 | CCCC(O)C(O)CO (stereo not given) | inactive | –
22 | O=C1OC2(c3ccccc31)c1ccc(O)c(Br)c1Oc1c2ccc(O)c1Br | inactive | –
23 | Cc1[nH]c(=O)c(C#N)cc1-c1ccncc1 | inactive | –
24 | Nc1c(Cl)cc(Cl)cc1[N+](=O)[O-] | inactive | –
25 | C1CCCCC1 | inactive | –
26 | CCCCSCCCC | inactive | –
27 | COC(=O)Nc1ccc(Cl)c(Cl)c1 | inactive | –
28 | CCC1CCCCC1 | inactive | –
29 | CS(=O)(=O)c1ccc(Cl)cc1 | inactive | –
30 | CCCCCCCCc1ccc(S(=O)(=O)O)cc1 | – | 155 µM (active)
31 | CC(=O)O[C@@H]1CC2CCC1(C)C2(C)C (stereo not given in full) | inactive | –
32 | C=C(C)C1CC=C(C)C(=O)C1 (stereo not given) | inactive | –
33 | FC(F)(F)COCC(F)(F)F | inactive | –
34 | CCCCCCCCCC(C)C=O (stereo not given) | inactive | –
35 | C=C1C[C@]23C[C@@]1(O)CC[C@H]2[C@@]12C=C[C@H](O)[C@@](C)(C(=O)O1)[C@H]2[C@@H]3C(=O)O | inactive | –
36 | CC(=O)C1(C)CC2=C(CCCC2(C)C)CC1C (stereo not given) | inactive | –
37 | CCCCCc1ccco1 | inactive | –
38 | CCc1cc(C(C)(C)C)c(O)c(C(C)(C)C)c1 | inactive | –
39 | CC(=O)c1c(C)c([N+](=O)[O-])c(C(C)(C)C)c([N+](=O)[O-])c1C | inactive | –
40 | C1=CC2C3C=CC(C3)C2C1 (stereo not given) | inactive | –
